PubChem BioAssay AID662 (National Center for Advancing Translational Sciences (NCATS), 2007)
Screen size: about 71,000 compounds; about 1,800 (2.5%) were called active. Entries that show only a call come without a potency. Roughly 26% stayed inconclusive and do not appear here. This excerpt belongs to a sample that is enriched for actives. A number with no mark means an inactive call. The call rests on the fitted dose curve; in most records, active means well fitted activation curve with a large enough effect in the signal ratio, with a control signal flat (not every such curve was filed as active); inconclusive means small, poorly fitted or top-dose-only effect, or effect the other way, or a change in a side signal; inactive means flat fitted curve, though single readings scatter; the % refers to the signal ratio.

assay: Cell signaling CRE-BLA (Fsk stim); conditions: CHO CRE-bla reporter (cAMP response element driving beta-lactamase), forskolin EC10, beta-lactamase ratio; series mostly up to 38.2 µM
From the text: NIH Molecular Libraries Screening Centers Network [MLSCN]
NIH Chemical Genomics Center [NCGC]
Assay Provider: Marshall W. Nirenberg, U.S. National heart lung & blood institute
Memories persist for different lengths of time, from seconds or minutes to a lifetime. There are two kinds of memory: short-term memory (STM) and long-term memory (LTM). STM lasts for minutes to hours, which maybe mediated by modifications of molecules involved in synaptic functions. LTM lasts for days or longer, and may be due to the formation of new synapses or restructuring of existing synapses. LTM, but not STM, requires gene transcription and synthesis of proteins. CREB (cyclic-AMP Responsive Element Binding Protein) is one of the candidates plays an important role for enhancement of some types of LTM. CREB, a family of transcription factors, regulates the transcription of genes containing cAMP Responsive Elements (CRE). CRE is a nucleotide sequence often found in the promoter regions of genes that are binding sites for CREB.
Using a beta-lactamase reporter-gene under control of cAMP responsive element, a cell-based assay [CellSensor(TM) CRE-bla CHO developed by Invitrogen Corp.] was used to measure forskolin-induced signaling. Library compounds were measured for their ability to modulate positively or negatively the action of EC10 NKH 477, a water soluble forskolin, on reporter gene activity. Compounds were screened in a titration series in 1536-well format. Positive and negative modulators were identified based on the AC50 values derived from the screening data.
NCGC Assay Protocol Summary
2000 cells/5uL in Opti-MEM medium containing 0.5% dialyzed FBS, 0.1 mM NEAA, 1 mM sodium pyruvate and 10 mM HEPES was dispensed into 1536-well plates and cells were cultured at 37 degrees Celsius overnight. […] And then the plates were incubated at 37 degrees Celsius for 3 hours. 1 uL of CCF4-dye mixture was added to each well. After incubated at room temperature for 2 hours the plates were measured on an EnVision plate reader at Excitation 405nm, Emission1=460nm and Emission 2=530nm. The %Activity was determined from the ratio of 460nm/530nm.
Keywords: NIH Roadmap, MLSCN, MLSMR, qHTS, NCGC, CRE, beta-lactamase reporter-gene assay.
Potency means the concentration at half of the fitted maximal effect.

**Q.** Which Potency does the source give for `CC(NC(=O)Nc1ccccc1)c1ccccc1` (stereo not given) here?
**A.** inactive

**Q.** For `COc1ccc(-c2nc(-c3ccccc3)no2)c(OC)c1`, which Potency is on record?
**A.** inactive

**Q.** Which Potency does the source give for `C[C@@H](Nc1nc(-c2ccccc2)nc2c1oc1ccccc12)C(=O)O` here?
**A.** inactive

**Q.** For `CCOCC(=O)Nc1sc2c(c1C(=O)OCC)CCCC2`, which Potency is on record?
**A.** 10 µM (active)

**Q.** Which Potency does the source give for `Cc1nn(-c2ccccc2)c2sc(C(=O)N(Cc3ccco3)C(C)C(=O)NC(C)(C)C)cc12` (stereo not given) here?
**A.** 1.58 µM (active)

**Q.** Which Potency does the source give for `CC(=O)c1cccc(NC(=O)c2ccncc2)c1` here?
**A.** inactive

**Q.** For `OC(CCl)CCl`, which Potency is on record?
**A.** inactive

**Q.** Which Potency does the source give for `CCCCCCCCCCCC(=O)O` here?
**A.** inactive

**Q.** With `C[C@]1(C(=O)NCCc2c[nH]c3ccccc23)C=C[C@@H](Cc2ccccc2)N1C(=O)c1ccccc1` as the compound, how does the Potency read?
**A.** inactive

**Q.** For `COC(=O)C1(Cc2ccccc2)C=C2C(=C(C)C(=O)C2C)CN1` (stereo not given), which Potency is on record?
**A.** inactive

**Q.** With `CCOc1ccccc1/C=c1\sc2nc(-c3ccco3)nn2c1=O` as the compound, how does the Potency read?
**A.** inactive

**Q.** Which Potency does the source give for `O=C(OCc1nnc(-c2ccccc2)o1)c1ccc2c(c1)C(=O)N(CCc1ccccc1)C2=O` here?
**A.** inactive

**Q.** Which Potency does the source give for `Cc1cc(NC(=O)Cn2nc(C(F)(F)F)c3c2CCCC3)no1` here?
**A.** inactive

**Q.** For `CCn1c(=N)c(S(=O)(=O)c2ccc(F)cc2)cc2c(=O)n3ccccc3nc21`, which Potency is on record?
**A.** 2 µM (active)

**Q.** Which Potency does the source give for `CCOC(=O)c1oc2ccccc2c1NC(=O)c1cccs1` here?
**A.** 3.98 µM (active)

**Q.** With `COc1ccc(-n2c(SC)nc(O)cc2=O)cc1` as the compound, how does the activity change, negative = inhibition read?
**A.** -26.5% [at 7.6 µM]

**Q.** With `CCc1cccc(C)c1NC(=O)CSc1nnc(-c2ccco2)n1N` as the compound, how does the Potency read?
**A.** inactive

**Q.** With `N[C@@H](C(=O)O)c1ccc(P(=O)(O)O)cc1` as the compound, how does the Potency read?
**A.** inactive

**Q.** Which Potency does the source give for `COc1ccc(C(=O)n2nc(-c3ccc(C)cc3)nc2N)cc1OC` here?
**A.** inactive

**Q.** For `C=CCNC(=O)C1CC=CCC1C(=O)O` (stereo not given), which Potency is on record?
**A.** inactive

**Q.** For `CCn1c(SCC(=O)Nc2cc(C)c(Cl)cc2OC)nnc1-c1ccco1`, which Potency is on record?
**A.** 12.6 µM (active)

**Q.** For `COc1ccc(CNc2ncncc2-c2ccccc2OC)c(OC)c1`, which Potency is on record?
**A.** inactive

**Q.** Which Potency does the source give for `COc1ccc(Oc2ncc3nc(-c4ccc(F)cc4)c(=O)n(C)c3n2)cc1` here?
**A.** inactive

**Q.** For `Cc1cccn2c(=O)c3cc(C#N)c(=O)n(CCCN4CCOCC4)c3nc12`, which Potency is on record?
**A.** 10 µM (active)

**Q.** For `CCOc1cc2[nH]c(=S)n(CCCN3CCCC3=O)c(=O)c2cc1OCC`, which Potency is on record?
**A.** inactive

**Q.** Which Potency does the source give for `CCOc1ccc(Cn2c(SCCCCC#N)nc3c2c(=O)n(C)c(=O)n3C)cc1OCC` here?
**A.** 10 µM (active)

**Q.** Which Potency does the source give for `CC1CCN(c2nc3c(c(=O)[nH]c(=O)n3C)n2CCCc2ccccc2)CC1` here?
**A.** inactive

**Q.** Which Potency does the source give for `CC(C)(C)[Si](OCC[C@@H]1C[C@@]1(C)[C@@H](NP(=O)(c1ccccc1)c1ccccc1)c1ccccc1)(c1ccccc1)c1ccccc1` here?
**A.** inactive

**Q.** Which Potency does the source give for `CC(=O)CC(C)C` here?
**A.** inactive

**Q.** Which Potency does the source give for `C=CC(=C)CCC=C(C)C` here?
**A.** inactive

**Q.** With `CC(=O)N1[C@H](C)C=C[C@]1(Cc1ccccc1)C(=O)NCc1ccccn1` as the compound, how does the Potency read?
**A.** inactive

**Q.** For `CC(C)(C)OC(=O)c1c(N)n(CCCN2CCCC2=O)c2nc3ccccc3nc12`, which Potency is on record?
**A.** 10 µM (active)

**Q.** Which Potency does the source give for `NC(=O)C1CC=CCC1C(=O)OCC(Cl)=C(Cl)Cl` (stereo not given) here?
**A.** inactive

**Q.** For `Cc1ccc2oc(=O)ccc2c1`, which Potency is on record?
**A.** inactive

**Q.** Which Potency does the source give for `CCOc1ccc2nc(SC(CC)C(=O)Nc3cc(C)on3)sc2c1` (stereo not given) here?
**A.** inactive

**Q.** Which Potency does the source give for `O=C1c2cccnc2C(=O)N1Cc1cccs1` here?
**A.** inactive

**Q.** Which Potency does the source give for `CCc1c(C)nc2cc(-c3cccs3)[nH]n2c1=O` here?
**A.** inactive

**Q.** For `Cn1c(=O)n(C)c2cc(CNc3ccc(N4CCOCC4)c(C(=O)O)c3)ccc21`, which Potency is on record?
**A.** inactive

**Q.** With `CC(=O)Nc1ccc(-c2nn3c(C)nnc3s2)cc1C` as the compound, how does the Potency read?
**A.** inactive

**Q.** With `COCCOC(=O)C1=C(C)NC(=O)NC1c1ccc(Cl)cc1` (stereo not given) as the compound, how does the Potency read?
**A.** inactive

**Q.** With `CCOc1cccc(-n2nnnc2-c2ccc(OC)cc2)c1` as the compound, how does the Potency read?
**A.** 12.6 µM (active)

**Q.** For `N#Cc1c(NC(=O)CSc2nc3ccccc3c(=O)n2Cc2ccco2)sc2c1CCCC2`, which Potency is on record?
**A.** inactive

**Q.** Which Potency does the source give for `O=C(O)Cc1ccc(NC(=O)c2cccs2)cc1` here?
**A.** inactive

**Q.** Which Potency does the source give for `CCOC(=O)c1cc(-c2nnc(-c3cc(OC)c(OC)c(OC)c3)o2)c(C)nc1C` here?
**A.** inactive

**Q.** Which Potency does the source give for `c1csc(-c2cn3c(n2)SCC3)c1` here?
**A.** inactive

**Q.** For `CC(C)(C)NC(=O)c1cc(NC(=O)c2ccco2)cc(NC(=O)c2ccco2)c1`, which Potency is on record?
**A.** inactive

**Q.** Which Potency does the source give for `CCn1cc(C(=O)NCc2ccc3c(c2)OCO3)c2cc(OC)c(OC)cc2c1=O` here?
**A.** 2 µM (active)

**Q.** Which Potency does the source give for `Cc1nnc2sc(-c3ccco3)nn12` here?
**A.** inactive

**Q.** With `CCn1cc(C(=O)N2CCN(Cc3ccc4c(c3)OCO4)CC2)c2cc(OC)c(OC)cc2c1=O` as the compound, how does the Potency read?
**A.** 7.94 µM (active)

**Q.** For `COc1ccccc1Nc1ncnc2c1oc1ccccc12`, which Potency is on record?
**A.** inactive

**Q.** Which Potency does the source give for `Cc1nc(SCC(=O)Nc2cc(C)on2)c2c3c(sc2n1)CCCC3` here?
**A.** 2.51 µM (active)

**Q.** For `Cc1nc2cnc(N3CCN(C)CC3)nc2n(CCC#N)c1=O`, which Potency is on record?
**A.** inactive

**Q.** With `COc1ccc(N)c(C)c1` as the compound, how does the Potency read?
**A.** inactive

**Q.** For `CCOC(=O)CSc1nnc(-c2cccc(Br)c2)o1`, which Potency is on record?
**A.** inactive

**Q.** Which Potency does the source give for `COC(=O)[C@@]1(Cc2ccccc2)[C@H]2c3cc(C(=O)N(C)C)n(CCSCCO)c3C[C@H]2CN1C(=O)c1ccccc1` here?
**A.** inactive

**Q.** For `CCOC(=O)c1cc2n(c1C)-c1ccccc1C2=O`, which Potency is on record?
**A.** 15.8 µM (active)

**Q.** Which Potency does the source give for `CCNC(=S)NCC` here?
**A.** inactive

**Q.** With `CC1=NC2(CCCc3c2no[n+]3[O-])N(O)C1(C)C` (stereo not given) as the compound, how does the activity change, negative = inhibition read?
**A.** 8.65% [at 7.6 µM]

**Q.** With `CCCCCCN(C(=O)CCCCCN1C(=O)NC(c2ccc(C(F)(F)F)cc2)C(C(=O)OCc2ccccc2)=C1C)C(C(=O)NCCCC)c1ccc(OCC(=O)OC)c(C(=O)OC)c1` (stereo not given) as the compound, how does the Potency read?
**A.** inactive

**Q.** For `CC1CN(c2cc(=O)n(Cc3ccc(F)cc3)c(=O)[nH]2)CC(C)O1` (stereo not given), which Potency is on record?
**A.** inactive
